Test results from PubChem BioAssay.
The source made the active and inactive calls.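 Rule for the calls: active = compounds killing one labelled cell type while sparing the other, by normalised counts and ratio limits, not self-fluorescent; inactive = the rest.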

Test: EMT-state selective cytotoxicity in co-culture – imaging, PC-3E GFP, TEM4-18 mCherry, primary screen (AID 1345086);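 note: cells exposed to compound for 72 h before imaging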;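 for red/green cell ratio (normalised): normalised mesenchymal count divided by normalised epithelial count so high means epithelial killing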
Conditions: PC-3E GFP / TEM4-18 mCherry co-culture, imaging cell counts, at 1 µM; for red/green cell ratio (normalised): actives lie on both sides, counts scaled to control wells, 1 = unselective
[1] = measured here: epithelial PC-3E GFP cell survival
[2] = measured here: mesenchymal TEM4-18 mCherry cell survival

SMILES	red/green cell ratio (normalised)	normalised cell number [1]	normalised cell number [2]
CCC1=CC2CN(C1)Cc1c([nH]c3ccccc13)[C@@](C(=O)OC)(c1cc3c(cc1OC)N(C)[C@H]1[C@@](O)(C(=O)OC)[C@H](OC(C)=O)[C@]4(CC)C=CCN5CC[C@]31[C@@H]54)C2 (stereo partly specified)	1.47 (inactive)	0.13	0.2
Cc1oc(=O)c2c(O)cc(O)c(C)c2c1C	1.03 (inactive)	1.11	1.14
CO[C@H]1/C=C/C[C@@H](C)OC(=O)c2c(O)cc(O)cc2CC(=O)CCC1	1.01 (inactive)	0.98	0.98
CCCCC/C=C/C1=C(CO)[C@H](O)[C@H]2O[C@H]2[C@@H]1O	1 (inactive)	1.08	1.08
O=C1N=NC(=O)N1c1ccccc1	0.86 (inactive)	1.19	1.03
O=S(=O)([O-])OC[C@H]1O[C@@](COS(=O)(=O)[O-])(O[C@H]2O[C@H](COS(=O)(=O)[O-])[C@@H](OS(=O)(=O)[O-])[C@H](OS(=O)(=O)[O-])[C@H]2OS(=O)(=O)[O-])[C@@H](OS(=O)(=O)[O-])[C@@H]1OS(=O)(=O)[O-].[Al+3].[Na+].[Na+].[O-2].[O-2].[OH-]	0.81 (inactive)	1.15	0.93
COc1cc(OC)c2c(O)c(C(C)=O)c(C)cc2c1	1.01 (inactive)	1.08	1.09
